The text below walks through data of PubChem BioAssay (NCI).

Each structure is given as a SMILES string. Compounds without any hit were thinned out: in the full panel of roughly 83,000, 20% have a hit.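 Results are percent growth after 48 hours of single-concentration exposure. 100 means growth as in untreated cells, lower positive values show inhibition; negative values down to -100 show cell death.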 Unmarked numbers belong to inactive results. The source made the active and inactive calls. How the source made its calls: active means growth percent below 10; inactive means the rest.

The subject of the first assay is K-562 leukemia. Briefly: NCI-60 one-dose screen, 48 h (100 = growth as untreated, 0 = no growth, -100 = all killed). Conditions: 10 µM unless noted.
As to `COc1ccc(/C=N/Nc2cc(=O)[nH]c3ccc(Cl)cc23)cc1`, the growth was 20.9%.

Take `CCCCCCN(CCCCCC)c1ccc(/C=C2/SC(=O)NC2=O)c(C)c1`: the growth was 65.2%.

Take `CC(=O)Oc1ccccc1C(=O)N=C1[Se]CCCN1C(=O)c1ccccc1OC(C)=O`: the growth is 32.1%.

Turning to `CC(C)OC(=O)Nc1ccc(-c2nc(-c3cccc(OCCN4CCOCC4)c3)c(-c3ccnc(Br)c3)[nH]2)cc1`, the growth is 0.869% (active).

On to `Cc1cc2nc3ccc(N=Nc4ccc(N(C)C)cc4)cc3n(-c3ccccc3)c-2cc1=N`, for which the growth was 17.9%.

With `CCCCn1c(-c2ccc(-c3nc(-c4ccc(Cl)cc4)no3)cc2)nc(-c2ccccc2)c1-c1ccccc1`, the growth is 58.9%.

For the molecule `Oc1c(I)cc(I)cc1CNCCCN(Cc1ccccn1)Cc1ccccn1`, the growth was 5.96% (active).

For the molecule `C/C(=N/NC(N)=S)c1sc(Nc2cccc(Cl)c2)nc1C`, the growth was 68.7%.

`Cc1nn(-c2ccccc2)c2c1N=c1s/c(=C\c3ccc(C(F)(F)F)cc3)c(=O)n1CN2`: the growth is 93.1%.

Consider `O=C(O)CCC(=O)Nc1nnc(-c2ccccc2)s1`, for which the growth was 91.7%.

With `Oc1ccc(Cl)cc1Cc1cc(Cl)cc(Cl)c1O`, the growth is 5.3% (active).

As to `O=c1c2cccc(Cl)c2sc2c(NCCCNCCO)nc3ccccc3c12`, the growth was -48.1% (active).

On to `COc1cc(C2CC(c3cccc(Br)c3)=NN2C(C)=O)cc(OC)c1OC` (stereo unspecified), for which the growth is 49.2%.

In the case of `COc1ccc(-c2nc(NN)c3c(C)nn(-c4ccc(F)cc4)c3n2)cc1`, the growth was 17.8%.

For the molecule `CCOC(=O)NCCc1ccccc1`, the growth was 91.4%.

Regarding `COc1ccccc1/C=C1\Oc2cc(OCCN3CCC(Cc4ccccc4)CC3)ccc2C1=O`, the growth was 27.6%.

As to `O=C(COc1ccc(/C=C2\Cc3ccc(Cl)cc3C2=O)cc1)Nc1nc2ccccc2s1`, the growth was 86.4%.

For the molecule `CCc1cccc2c3c(sc12)C(c1ccc(F)cc1)C(C#N)=C(N)O3` (stereo unspecified), the growth is 12.4%.

As to `Cc1ccc(C(=O)N/N=C/c2cccc([N+](=O)[O-])c2)cn1`, the growth is 101%.

For `CCOC(=O)C1=C(N)Oc2c(sc3c(C)cccc23)C1c1ccc(Cl)cc1` (stereo unspecified), the growth was 9.65% (active).

In the case of `COc1ccc(-n2c(N)c(-c3nc4ccccc4[nH]3)cc(C#N)c2=O)cc1`, the growth was 93.5%.

For the molecule `Cc1cc2nc3cc(C)c(N)cc3[n+](-c3ccccc3)c2cc1N`, the growth was 32.4%.

Take `COc1c(N2CC3CCCN(C(C)=O)C3C2)c(F)cc2c(=O)c(C(=O)N[C@H]3C(O)[C@@H](O)C(CO)O[C@H]3O)cn(C3CC3)c12` (stereo partly specified): the growth was 103%.

Consider `COc1ccc(C2CC(c3ccc(Nc4nc(Nc5ccc(F)cc5)nc(Nc5ccc(Cl)cc5)n4)cc3)=NN2C(C)=O)cc1` (stereo unspecified), for which the growth is 114%.

As for `O=c1[nH][n+](-c2ccc(Br)cc2)no1`, the growth is 10.9%.

For `O=C(CSc1nccc(Nc2ccc(S(=O)(=O)Nc3nccs3)cc2)n1)c1ccc(C(F)(F)F)cc1`, the growth is 114%.

As for `COc1cc(C2CC(c3ccc(N(C)C)cc3)=NN2C(C)=O)cc(OC)c1OC` (stereo unspecified), the growth is 17.6%.

`COc1ccc2c(c1)c(-c1ccc(-c3cn(C)c4ccc(OC)cc34)o1)cn2C`: the growth is 2.25% (active).

`COc1ccc(CN2c3ccccc3CCc3ccccc32)cc1F`: the growth is 6.04% (active).

`CC(=O)N1N=C(c2ccc(Nc3nc(Nc4ccc(F)cc4)nc(Nc4ccc(Cl)cc4)n3)cc2)CC1c1ccc(Cl)cc1` (stereo unspecified): the growth is 88.1%.

With `COc1ccc(OC)c(/C=C/c2nnc(Nc3ccccc3)o2)c1`, the growth was 83.2%.

Take `COc1cc2cc(Oc3ccc(NC(=O)Nc4ccc(Cl)c(C(F)(F)F)c4)cc3)c(C)nc2cc1OCCN1CCOCC1`: the growth was 9.9% (active).

With `CCOC(=O)C1=C(N)Oc2c(sc3c(C)cccc23)C1c1ccc(F)cc1` (stereo unspecified), the growth is 4.54% (active).

`NCCCNc1nc2ccccc2c2c(=O)c3cccc(F)c3sc12`: the growth was -28.2% (active).

`CCc1ccc(Oc2c(-c3ccc(OCc4ccc(Cl)cc4)cc3O)n[nH]c2C(F)(F)F)cc1`: the growth is 3.36% (active).

As to `COc1ccc2sc3c(NCCCNCCO)nc4ccccc4c3c(=O)c2c1`, the growth was -28.2% (active).

In the case of `COc1nc2ccccc2cc1-c1nc2c(cnn2-c2ccc(Br)cc2)c(=O)[nH]1`, the growth was 16.3%.

For the molecule `Cc1oc2nc[nH]c(=O)c2c1C(=O)/C=C/c1ccc(Br)cc1`, the growth was 10.8%.

The subject of a further assay is MALME-3M melanoma. Described as above. The conditions noted are these: 10 µM unless noted.
On to `COc1ccc(/C=N/Nc2cc(=O)[nH]c3ccc(Cl)cc23)cc1`, for which the growth is 46%.

For the molecule `CCCCCCN(CCCCCC)c1ccc(/C=C2/SC(=O)NC2=O)c(C)c1`, the growth was 72.9%.

As to `CC(=O)Oc1ccccc1C(=O)N=C1[Se]CCCN1C(=O)c1ccccc1OC(C)=O`, the growth is -27.1% (active).

Consider `CC(C)OC(=O)Nc1ccc(-c2nc(-c3cccc(OCCN4CCOCC4)c3)c(-c3ccnc(Br)c3)[nH]2)cc1`, for which the growth was -5.36% (active).

Consider `Cc1cc2nc3ccc(N=Nc4ccc(N(C)C)cc4)cc3n(-c3ccccc3)c-2cc1=N`, for which the growth was -92.7% (active).

For the molecule `CCCCn1c(-c2ccc(-c3nc(-c4ccc(Cl)cc4)no3)cc2)nc(-c2ccccc2)c1-c1ccccc1`, the growth was 92%.

For the molecule `Oc1c(I)cc(I)cc1CNCCCN(Cc1ccccn1)Cc1ccccn1`, the growth was -73.2% (active).

On to `C/C(=N/NC(N)=S)c1sc(Nc2cccc(Cl)c2)nc1C`, for which the growth was 93.1%.

Turning to `Cc1nn(-c2ccccc2)c2c1N=c1s/c(=C\c3ccc(C(F)(F)F)cc3)c(=O)n1CN2`, the growth is 83.1%.

`O=C(O)CCC(=O)Nc1nnc(-c2ccccc2)s1`: the growth is 114%.

For `Oc1ccc(Cl)cc1Cc1cc(Cl)cc(Cl)c1O`, the growth was -19.5% (active).

Consider `O=c1c2cccc(Cl)c2sc2c(NCCCNCCO)nc3ccccc3c12`, for which the growth is 77.8%.

Regarding `COc1cc(C2CC(c3cccc(Br)c3)=NN2C(C)=O)cc(OC)c1OC` (stereo unspecified), the growth is 54.2%.

In the case of `COc1ccc(-c2nc(NN)c3c(C)nn(-c4ccc(F)cc4)c3n2)cc1`, the growth is 61.5%.

As for `CCOC(=O)NCCc1ccccc1`, the growth was 110%.

For `COc1ccccc1/C=C1\Oc2cc(OCCN3CCC(Cc4ccccc4)CC3)ccc2C1=O`, the growth was 76.8%.

Consider `O=C(COc1ccc(/C=C2\Cc3ccc(Cl)cc3C2=O)cc1)Nc1nc2ccccc2s1`, for which the growth is 132%.

Consider `CCc1cccc2c3c(sc12)C(c1ccc(F)cc1)C(C#N)=C(N)O3` (stereo unspecified), for which the growth was 75.9%.

In the case of `Cc1ccc(C(=O)N/N=C/c2cccc([N+](=O)[O-])c2)cn1`, the growth is 114%.

Regarding `CCOC(=O)C1=C(N)Oc2c(sc3c(C)cccc23)C1c1ccc(Cl)cc1` (stereo unspecified), the growth was 36.1%.

On to `COc1ccc(-n2c(N)c(-c3nc4ccccc4[nH]3)cc(C#N)c2=O)cc1`, for which the growth was 92.1%.

Take `Cc1cc2nc3cc(C)c(N)cc3[n+](-c3ccccc3)c2cc1N`: the growth was 48.7%.

With `COc1c(N2CC3CCCN(C(C)=O)C3C2)c(F)cc2c(=O)c(C(=O)N[C@H]3C(O)[C@@H](O)C(CO)O[C@H]3O)cn(C3CC3)c12` (stereo partly specified), the growth is 117%.

Consider `COc1ccc(C2CC(c3ccc(Nc4nc(Nc5ccc(F)cc5)nc(Nc5ccc(Cl)cc5)n4)cc3)=NN2C(C)=O)cc1` (stereo unspecified), for which the growth was 88.1%.

In the case of `O=c1[nH][n+](-c2ccc(Br)cc2)no1`, the growth was 60.3%.

On to `O=C(CSc1nccc(Nc2ccc(S(=O)(=O)Nc3nccs3)cc2)n1)c1ccc(C(F)(F)F)cc1`, for which the growth was 102%.

`COc1cc(C2CC(c3ccc(N(C)C)cc3)=NN2C(C)=O)cc(OC)c1OC` (stereo unspecified): the growth is 37.9%.

Take `COc1ccc2c(c1)c(-c1ccc(-c3cn(C)c4ccc(OC)cc34)o1)cn2C`: the growth is 80.6%.

Take `COc1ccc(CN2c3ccccc3CCc3ccccc32)cc1F`: the growth is 84.3%.

Take `CC(=O)N1N=C(c2ccc(Nc3nc(Nc4ccc(F)cc4)nc(Nc4ccc(Cl)cc4)n3)cc2)CC1c1ccc(Cl)cc1` (stereo unspecified): the growth is 110%.

Consider `COc1ccc(OC)c(/C=C/c2nnc(Nc3ccccc3)o2)c1`, for which the growth was 116%.

In the case of `COc1cc2cc(Oc3ccc(NC(=O)Nc4ccc(Cl)c(C(F)(F)F)c4)cc3)c(C)nc2cc1OCCN1CCOCC1`, the growth is 37.7%.

As to `CCOC(=O)C1=C(N)Oc2c(sc3c(C)cccc23)C1c1ccc(F)cc1` (stereo unspecified), the growth is 52.7%.

Regarding `NCCCNc1nc2ccccc2c2c(=O)c3cccc(F)c3sc12`, the growth was 80%.

For the molecule `CCc1ccc(Oc2c(-c3ccc(OCc4ccc(Cl)cc4)cc3O)n[nH]c2C(F)(F)F)cc1`, the growth is -28.3% (active).

As for `COc1ccc2sc3c(NCCCNCCO)nc4ccccc4c3c(=O)c2c1`, the growth is 85.9%.

Regarding `COc1nc2ccccc2cc1-c1nc2c(cnn2-c2ccc(Br)cc2)c(=O)[nH]1`, the growth was 52.6%.

Take `Cc1oc2nc[nH]c(=O)c2c1C(=O)/C=C/c1ccc(Br)cc1`: the growth was 24.5%.
